Data as given in PubChem BioAssay (NCI).
This is part of a sample that, as a whole, favours compounds with a hit. Of some 79,000 tested, about 15% had one in any assay. The source made the active and inactive calls. Cut-off read from the data, not from the text of the source: active = growth inhibition above about 70%; inactive = the rest.

Experiments:
[1] = NCI Yeast Anticancer Drug Screen. Data for the rad52 strain (AID 147);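 note: 0% = growth of vehicle-treated control cultures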; conditions: S. cerevisiae rad52 mutant growth inhibition, active compounds read high
Outline: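 Genetically altered yeast (DNA damage repair defect) treated with compound; inhibition calculated relative to vehicle.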

[2] = NCI Yeast Anticancer Drug Screen. Data for the wt1 strain (AID 149);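 note: 0% = growth of vehicle-treated wt1 cultures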; conditions: S. cerevisiae wt1 strain (SPY 50644) growth inhibition, active compounds read high
Outline: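 Vehicle-normalised growth inhibition; strain wt1; compound exposure.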

[3] = NCI Yeast Anticancer Drug Screen. Data for the rad50EPP+ strain (AID 151);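 note: 0% = growth of vehicle-treated control cultures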; conditions: S. cerevisiae rad50 mutant strain, active compounds read high
Outline: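 Strain rad50EPP+; compound exposure; % growth inhibition vs vehicle.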

[4] = NCI Yeast Anticancer Drug Screen. Data for the rad50 strain (AID 155);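 note: 0% = growth of vehicle-only cultures of the same strain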; conditions: S. cerevisiae rad50 strain growth inhibition, active compounds read high
Outline: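 A DNA repair-deficient yeast mutant serves as the test organism; compound-induced growth inhibition is calculated against vehicle-treated cells.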

[5] = NCI Yeast Anticancer Drug Screen. Data for the mec2-1 strain (AID 157); conditions: S. cerevisiae mec2-1 strain, active compounds read high
Outline: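 Cells of the genetically defined mec2-1 yeast strain are incubated with test compound. Inhibition of growth is calculated against vehicle-treated controls.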

[6] = NCI Yeast Anticancer Drug Screen. Data for the sgs1 mgt1 strain (AID 161);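 note: 0% = growth of cultures given vehicle only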; conditions: S. cerevisiae sgs1 mgt1 strain, active compounds read high
Outline: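 Read-out: growth inhibition vs vehicle controls. Cells: mutant yeast strain deficient in DNA damage repair.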

[7] = NCI Yeast Anticancer Drug Screen. Data for the CLN2oe strain (AID 163);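 note: 0% = growth of vehicle-only control cultures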; conditions: S. cerevisiae CLN2oe strain, active compounds read high
Outline: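 Strain altered in cell-cycle control, incubated with compound; growth compared to solvent-treated controls.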

[8] = NCI Yeast Anticancer Drug Screen. Data for the cln2 rad14 strain (AID 165);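 note: 0% = growth equal to vehicle treated cultures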; conditions: S. cerevisiae cln2 rad14 strain, active compounds read high
Outline: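 The screen exposed genetically defined yeast (cln2 rad14) to test compounds and scored growth inhibition relative to vehicle-treated controls.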

[9] = NCI Yeast Anticancer Drug Screen. Data for the bub3 strain (AID 167); conditions: S. cerevisiae bub3 mutant strain, active compounds read high
Outline: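 Inhibition values come from growth of compound-treated mutant yeast normalised to vehicle-treated controls.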

[10] = NCI Yeast Anticancer Drug Screen. Data for the wt2 strain (AID 169);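 note: 0% = growth of vehicle-treated yeast cultures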; conditions: S. cerevisiae wt2 strain growth inhibition, active compounds read high
Outline: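 Steps: yeast strain treated with compound; growth recorded; inhibition calculated relative to cultures given vehicle alone.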

[11] = NCI Yeast Anticancer Drug Screen. Data for the mlh1 strain (AID 171);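 note: 0% = growth of vehicle-treated control cultures of the same strain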; conditions: S. cerevisiae mlh1 strain growth inhibition, active compounds read high
Outline: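 Yeast screen: mutant strain plus compound, growth scored against vehicle control wells.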

[12] = NCI Yeast Anticancer Drug Screen. Data for the sgs1 strain (AID 173);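 note: 0% = growth of vehicle-only control cultures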; conditions: S. cerevisiae sgs1 mutant, active compounds read high
Outline: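 Inhibition of yeast growth served as the measure. The mutant strain was treated with each compound, and growth was normalised to cultures receiving vehicle alone.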

[13] = NCI Yeast Anticancer Drug Screen. Data for the mlh1 rad18 strain (AID 175); conditions: S. cerevisiae mlh1 rad18 strain growth inhibition, active compounds read high
Outline: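 Compound-treated yeast growth, normalised to vehicle controls. Strain bears defined DNA repair mutations.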

[14] = NCI Yeast Anticancer Drug Screen. Data for the rad18 strain (AID 177); conditions: S. cerevisiae rad18 mutant growth inhibition, active compounds read high
Outline: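 Inhibition values reflect reduced yeast growth compared with vehicle-treated controls, using a strain engineered with a DNA damage repair defect.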

[15] = NCI Yeast Anticancer Drug Screen. Data for the mgt1 strain (AID 153); conditions: S. cerevisiae mgt1 mutant growth inhibition, active compounds read high
Outline: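 Read-out: yeast growth inhibition vs vehicle control. Strain mgt1, drawn from a panel altered in DNA damage repair or cell cycle control.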

[16] = at 5.0 µM (retest, dose inferred, filed as 0.5)
[17] = at 50.0 µM (retest, dose inferred, filed as 5.0)

Measured: growth inhibition

CCCNC(=O)OCc1c(COC(=O)NCCC)c(-c2ccc(Cl)c(Cl)c2)n2c1CCC2
inactive: [1]; at 1.2 µM -3% | [1]; at 3.7 µM -7% | [1]; at 11.0 µM -5% | [1]; at 33.0 µM 29% | [1]; at 100.0 µM 58% | [2]; at 1.2 µM -25% | [2]; at 3.7 µM -38% | [2]; at 11.0 µM -35% | [2]; at 33.0 µM -34% | [2]; at 100.0 µM 4% | [3]; at 1.2 µM -4% | [3]; at 3.7 µM 0% | [3]; at 11.0 µM -6% | [3]; at 33.0 µM 8% | [3]; at 100.0 µM 5% | [4]; at 1.2 µM -39% | [4]; at 3.7 µM -43% | [4]; [16] 21% | [4]; at 11.0 µM -27% | [4]; at 33.0 µM 1% | [4]; [17] 42% | [4]; at 50.0 µM 61.9% | [4]; at 100.0 µM 50% | [5]; at 1.2 µM -47% | [5]; at 3.7 µM -40% | [5]; [16] 11% | [5]; at 11.0 µM -31% | [5]; at 33.0 µM -12% | [5]; [17] 25% | [5]; at 50.0 µM 41.1% | [5]; at 100.0 µM 28% | [6]; [16] 30% | [6]; [17] 67% | [6]; at 50.0 µM 50.7% | [7]; at 1.2 µM 0% | [7]; at 3.7 µM -16% | [7]; at 11.0 µM -15% | [7]; at 33.0 µM 4% | [7]; at 100.0 µM 20% | [8]; [16] 20% | [8]; at 50.0 µM 22.8% | [9]; at 1.2 µM -53% | [9]; at 3.7 µM -47% | [9]; [16] 60% | [9]; at 11.0 µM -24% | [9]; at 33.0 µM 6% | [9]; at 50.0 µM 46.2% | [9]; at 100.0 µM 48% | [10]; at 1.2 µM -36% | [10]; at 3.7 µM -16% | [10]; at 11.0 µM -27% | [10]; at 33.0 µM -21% | [10]; at 100.0 µM 44% | [11]; at 1.2 µM -9% | [11]; at 3.7 µM -9% | [11]; at 11.0 µM -19% | [11]; at 33.0 µM 26% | [11]; at 100.0 µM 57% | [12]; at 1.2 µM 0% | [12]; at 3.7 µM 4% | [12]; at 11.0 µM 11% | [12]; at 33.0 µM 40% | [12]; at 100.0 µM 62% | [13]; [16] 22% | [13]; [17] 62% | [13]; at 50.0 µM 56.4% | [14]; at 1.2 µM -35% | [14]; at 3.7 µM -29% | [14]; at 11.0 µM 2% | [14]; at 33.0 µM 62%
active: [8]; [17] 73% | [9]; [17] 90% | [14]; at 100.0 µM 78%

CN(C)CCNC(=Cc1ccc2ccccc2[n+]1C)NCCN(C)C
inactive: [1]; at 1.2 µM 0% | [1]; at 3.7 µM 0% | [1]; at 11.0 µM 0% | [1]; at 33.0 µM -1% | [1]; at 100.0 µM -2% | [2]; at 1.2 µM 0% | [2]; at 3.7 µM -2% | [2]; at 11.0 µM -2% | [2]; at 33.0 µM -1% | [2]; at 100.0 µM 0% | [3]; at 1.2 µM -2% | [3]; at 3.7 µM 0% | [3]; at 11.0 µM 1% | [3]; at 33.0 µM 3% | [3]; at 100.0 µM 2% | [15]; at 1.2 µM 0% | [15]; at 3.7 µM 0% | [15]; at 11.0 µM -3% | [15]; at 33.0 µM -1% | [15]; at 100.0 µM -1% | [4]; at 1.2 µM 1% | [4]; at 3.7 µM 1% | [4]; [16] -1% | [4]; at 11.0 µM 1% | [4]; at 33.0 µM 2% | [4]; [17] 2% | [4]; at 50.0 µM 24.2% | [4]; at 100.0 µM 1% | [5]; at 1.2 µM -5% | [5]; at 3.7 µM 0% | [5]; [16] 0% | [5]; at 11.0 µM 3% | [5]; at 33.0 µM 1% | [5]; [17] 2% | [5]; at 50.0 µM 19.6% | [5]; at 100.0 µM 1% | [6]; [16] -12% | [6]; [17] -13% | [6]; at 50.0 µM 19.4% | [7]; at 1.2 µM -3% | [7]; at 3.7 µM 0% | [7]; at 11.0 µM 0% | [7]; at 33.0 µM 4% | [7]; at 100.0 µM -1% | [8]; [16] 1% | [8]; [17] 8% | [8]; at 50.0 µM -2.95% | [9]; at 1.2 µM 2% | [9]; at 3.7 µM -3% | [9]; [16] -3% | [9]; at 11.0 µM 0% | [9]; at 33.0 µM -9% | [9]; [17] -2% | [9]; at 50.0 µM -4.65% | [9]; at 100.0 µM -5% | [10]; at 1.2 µM -2% | [10]; at 3.7 µM -3% | [10]; at 11.0 µM -2% | [10]; at 33.0 µM -2% | [10]; at 100.0 µM 0%
